High-throughput results: PubChem, several laboratories
S1P3 antag = S1P3 receptor antagonists, primary screen, cell-based | CHO S1P3 NFAT-BLA reporter, FRET fluorescence, antagonist mode | inhibition, % at 4.98 µM | Sphingosine 1-phosphate receptor 3 (Homo sapiens), Q99500 | 170,000 tested, 0.27% active;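 active means inhibition above the plate cutoff, the mean inhibition of test wells on that plate plus 3 SD, cut at about 28% in these data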;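 further: cells challenged with S1P at its EC80 of 0.8 µM; blue over green emission ratio from cleaved BLA substrate after 4 h stimulation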
Target sequence (Q99500 whole entry, looked up): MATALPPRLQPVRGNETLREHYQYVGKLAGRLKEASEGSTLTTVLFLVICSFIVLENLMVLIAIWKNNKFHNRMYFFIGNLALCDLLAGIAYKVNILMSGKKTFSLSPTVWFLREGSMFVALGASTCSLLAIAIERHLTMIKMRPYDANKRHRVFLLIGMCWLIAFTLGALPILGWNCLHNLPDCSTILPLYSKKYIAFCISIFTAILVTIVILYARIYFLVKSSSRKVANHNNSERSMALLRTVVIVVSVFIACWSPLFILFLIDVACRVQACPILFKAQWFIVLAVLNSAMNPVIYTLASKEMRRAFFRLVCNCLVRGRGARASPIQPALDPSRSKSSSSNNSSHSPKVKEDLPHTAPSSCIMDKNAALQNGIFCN
EP2 mod = EP2 receptor modulators, cAMP readout, primary screen, cell-based, HTRF cAMP, PGE2 stimulation. induction, % at 25 µM. EP2-expressing cells, cAMP HTRF FRET, PGE2 co-stimulation. 260,000 tested, 0.83% active. Prostaglandin E2 receptor EP2 subtype (Homo sapiens), P43116;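 active means compounds whose cAMP rise, as percent of the full-agonist control response, exceeds 60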;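 further: rat C6 glioma line stably carrying human EP2 under a CMV promoter; the protocol text gives 20 µM as final concentration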
Target sequence (P43116 whole entry, looked up): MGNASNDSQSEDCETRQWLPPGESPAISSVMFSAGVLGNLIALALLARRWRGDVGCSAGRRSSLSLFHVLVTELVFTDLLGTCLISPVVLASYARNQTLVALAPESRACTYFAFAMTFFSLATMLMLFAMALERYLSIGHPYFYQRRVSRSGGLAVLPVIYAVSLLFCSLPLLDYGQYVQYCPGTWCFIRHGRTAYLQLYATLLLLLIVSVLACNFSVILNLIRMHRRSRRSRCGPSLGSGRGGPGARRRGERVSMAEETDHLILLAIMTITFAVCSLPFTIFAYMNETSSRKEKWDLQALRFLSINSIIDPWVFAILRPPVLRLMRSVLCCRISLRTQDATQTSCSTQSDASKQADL
KCC2 mod = KCC2 cotransporter modulators, thallium flux, primary screen, cell-based, HEK293 KCC2, FluoZin-2 fluorescence, MLSMR | Solute carrier family 12 member 5 (Homo sapiens), Q9H2X9 | KCC2 cells, thallium flux FluoZin-2 fluorescence | B-score of Tl+ flux slope (higher = more flux/activation; lower = inhibition) at 10 µM | 190,000 tested, 2.2% active;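 active means thallium flux slope and its plate-corrected score both differing from the plate sample mean at a set confidence after two filtering rounds, in either direction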;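 further: slope of fluorescence scaled to starting intensity during 10 to 20 s after thallium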
EP2 antag = human EP2 receptor antagonists, primary screen, TR-FRET cAMP, C6 glioma cells. Prostaglandin E2 receptor EP2 subtype (Homo sapiens), P43116. C6 glioma cells expressing human EP2; cells stimulated with saturating PGE2. inhibition, % at 25 µM. 260,000 tested, 0.52% active. AID 1422, 2008;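 active means percent inhibition above 40 after rounding to a whole number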;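 further: rat C6 glioma host cells with rolipram phosphodiesterase inhibitor present; the protocol text gives 20 µM as final concentration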
EP2 cAMP induct = cAMP induction in EP2, EP4, beta2-AR and parental cells, confirmation, counter-screen for EP2 modulator project, cell-based, five parallel assays, C6 glioma, HEK293; shares compounds with EP2 mod; cAMP HTRF induction; plus low (about EC15) PGE2 agonist; calls only at 20 µM (by protocol); 1,300 tested, 47% active;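 active means cAMP induction above 50% in the main assay while under 30% in all four parallel counter assays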;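 further: rat C6 glioma cells stably expressing human EP2 receptor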
Large screens that a line does not name were inactive (follow-up assays come after a bar, where shown); ! = a repeat was not active. Sampled rows, rich in hits. Any-hit rate of the full collection: about 3.1%.

CC(=O)CSc1ncnc2sc3c(c12)CCC(C)C3 (configuration not stated)	EP2 mod 61, KCC2 mod 121 | EP2 cAMP induct inactive
C/C=C/Cn1c(SCc2ccc(C)cc2)nc2c1c(=O)[nH]c(=O)n2C	EP2 mod 86! (no result: KCC2 mod) | EP2 cAMP induct active
Cc1onc(-c2ccccc2Cl)c1C(=O)Nc1ccccc1	none (no result: S1P3 antag)
C/C(=N\NC(=O)CNc1cccc(C(F)(F)F)c1)c1ccc(Br)cc1	none
C/C(=C\c1ccc(C(=O)O)cc1)c1ccc2c(c1)C(C)(C)CCC2(C)C	none (no result: S1P3 antag, KCC2 mod) | EP2 cAMP induct active
CCc1nc(SCC(=O)Nc2nc3c(s2)CCCC3)c2ccccc2n1	EP2 mod 87 (no result: S1P3 antag) | EP2 cAMP induct inactive
CCOC(=O)c1ccccc1NC1c2ccccc2C(=O)N1c1cc(C)ccn1 (configuration not stated)	EP2 mod 69 (no result: S1P3 antag, KCC2 mod) | EP2 cAMP induct active
Cc1noc(C)c1CSc1nc2sc3c(c2c(=O)n1C)CCCC3	EP2 mod 63 (no result: S1P3 antag) | EP2 cAMP induct inactive
CC1=NN(c2ccccc2)C(=O)C1C(=O)c1ccccc1 (configuration not stated)	none
CC1CCc2c(sc3ncnc(SCC(=O)N4CCCC4)c23)C1 (configuration not stated)	none (no result: S1P3 antag, KCC2 mod)
CC1CCN(c2ccccc2NC(=O)c2ccc(F)cc2)CC1	EP2 mod 75 (no result: S1P3 antag, KCC2 mod) | EP2 cAMP induct inactive
Cc1cc(-c2ccccc2)nc(Oc2cccc(C(F)(F)F)c2)c1S(C)(=O)=O	none (no result: S1P3 antag)
CCN(CC)CCNC(=O)C1CCC(=O)N1CCc1ccccc1 (configuration not stated)	none (no result: KCC2 mod)
Cc1ccc(C)c(CN2C(=O)C(C)Oc3ccc(C)cc32)c1 (configuration not stated)	EP2 mod 80 | EP2 cAMP induct active
CN(Cc1ccccc1)C(=S)Nc1cccnc1	none
CCn1c(C)[n+](CC(O)COc2ccccc2)c2ccccc21 (configuration not stated)	none (no result: S1P3 antag, KCC2 mod)
C/C(Cl)=C/Cn1c(SC(C)C)nc2c1c(=O)[nH]c(=O)n2C	EP2 mod 65 | EP2 cAMP induct inactive
O=C(Nc1ccccc1N1CCCCC1)c1ccccc1F	EP2 mod 61 (no result: KCC2 mod) | EP2 cAMP induct active
O=C(NCCc1ccccc1)C1CCCN(S(=O)(=O)c2cnc[nH]2)C1 (configuration not stated)	none (no result: KCC2 mod)
NNC(=O)c1ccc(Oc2cc(Cl)cc(Cl)c2)o1	none
C=CCOc1ccc(C2C(C#N)=C(N)OC3=C2C(=O)CC(C)(C)C3)cc1OCC (configuration not stated)	none (no result: S1P3 antag, KCC2 mod)
O=C(O)c1ccccc1C(=O)NCc1cccnc1	none
O=C(c1cc2sccc2n1Cc1ccc(F)cc1)N1CCCc2ccccc21	EP2 mod 73 (no result: S1P3 antag) | EP2 cAMP induct active
c1ccc(-c2cc(N3CCOCC3)nc(-c3ccccc3)n2)cc1	none
CC1CCN(c2nc3c(c(=O)[nH]c(=O)n3C)n2CC(C)CSc2nnnn2-c2ccccc2)CC1 (configuration not stated)	EP2 mod 68 | EP2 cAMP induct inactive
Cc1ccc(-c2nc3c(c(=O)[nH]c(=O)n3Cc3ccccc3)n2C)s1	none
Nc1c(C(=O)Nc2ccccc2F)sc2nc(Cc3ccccc3)cc(C(F)(F)F)c12	EP2 mod 67 (no result: S1P3 antag) | EP2 cAMP induct inactive
COCCn1c(SC(C(=O)Nc2cc(C)ccc2OC)c2ccccc2)nnc1-c1ccc(Cl)cc1 (configuration not stated)	none | EP2 cAMP induct inactive
Cc1cccc(N(C)S(=O)(=O)c2cccc3nsnc23)c1	none (no result: S1P3 antag)
CC(=O)c1ccc(S(=O)(=O)NCCCC(=O)NCCc2ccccn2)cc1	EP2 mod 71 (no result: KCC2 mod) | EP2 cAMP induct inactive
COC(=O)c1sc2nc3c(C)ccc(C)c3cc2c1N	none (no result: S1P3 antag, KCC2 mod)
NC(=O)N[C@H](CC(=O)O)C(=O)O	none (no result: S1P3 antag, KCC2 mod)
O=C(Nc1ccccc1N1CCCC1)c1cc2ccccc2o1	EP2 mod 91 (no result: EP2 antag) | EP2 cAMP induct active
Cc1cccc(C)c1NC(=O)CSc1nc(COc2ccccc2)nc2ccccc12	EP2 mod 69 (no result: S1P3 antag) | EP2 cAMP induct inactive
CCOC(=O)CSc1ncccc1-c1nc2ccccc2[nH]1	none (no result: S1P3 antag, KCC2 mod)
CCCn1nnc(NC(=O)c2ccc(-c3cccc(Cl)c3)o2)n1	none (no result: S1P3 antag)
CC(=O)NC(c1ccccc1)c1cccnc1 (configuration not stated)	EP2 mod 70 | EP2 cAMP induct inactive
COc1cc(OC)c(OC)cc1CN1CCN(Cc2cc(OC)c(OC)cc2OC)CC1	none (no result: S1P3 antag, KCC2 mod)
COc1ccc(/C=N/Nc2ccc(C(=O)O)cc2)cc1Br	none
O=C(NC(=S)N(Cc1ccccc1)Cc1ccccc1)C1CCCCC1	none (no result: S1P3 antag)
O=c1c2cc(Cl)ccc2nc(-c2ccccc2Cl)n1O	none
COC(=O)C12CCC(C)(c3nc4ccccc4nc31)C2(C)C (configuration not stated)	none
O=S1(=O)CCN(Cc2cccc(Cl)c2)CC1	EP2 mod 86 (no result: S1P3 antag) | EP2 cAMP induct inactive
O=S(=O)([O-])CCc1cc[n+](CC(O)CCl)cc1 (configuration not stated)	none (no result: S1P3 antag, KCC2 mod)
O=C(NCc1ccc(F)cc1)c1ccccc1OCc1ccccc1	EP2 mod 81 | EP2 cAMP induct active
Cc1ccc(OCC(O)CNS(=O)(=O)c2ccc3c(c2)oc(=O)n3C(C)C)cc1 (configuration not stated)	none (no result: S1P3 antag, KCC2 mod)
CC(C)c1ccc(NC(=O)COC(=O)/C=C/c2cccc(Br)c2)cc1	none
CCCC(=O)C1=C(O)C(C(=O)OC)C(C)(C)CC1=Nc1cccc2ccccc12 (configuration not stated)	EP2 mod 78 (no result: S1P3 antag) | EP2 cAMP induct active
COc1cc(OC)c2c(-c3ccccc3)cc(=O)oc2c1	none
Cc1cccc(C)c1NCc1nnc(SCC(=O)N2CCCc3ccccc32)n1C	none (no result: S1P3 antag, KCC2 mod)
Cc1cccc2cc3c(N)[nH]nc3nc12	none (no result: S1P3 antag, KCC2 mod)
CCOc1ccc(CNc2n[nH]c3nc(C)cc(C(F)(F)F)c23)cc1	none (no result: S1P3 antag, KCC2 mod, EP2 antag)
COc1ccc(-c2nc3cnccn3c2NCc2ccc(F)cc2)cc1	none (no result: S1P3 antag, KCC2 mod)
N#Cc1c(NC(=O)CSc2n[nH]c(Cc3ccccc3)n2)oc(-c2ccccc2)c1-c1ccccc1	EP2 mod 77 | EP2 cAMP induct inactive
O=c1cc(N2CCCCC2)c(-c2ccccc2)nn1Cc1ccc(F)cc1	EP2 mod 88 (no result: KCC2 mod) | EP2 cAMP induct active
C=CCC1(C)C(=O)N(c2ccccc2)c2ccccc21 (configuration not stated)	EP2 mod 69 | EP2 cAMP induct inactive
Cc1onc(-c2ccccc2Cl)c1-c1nc(-c2ccncc2)no1	EP2 mod 65 (no result: S1P3 antag) | EP2 cAMP induct inactive
